# Results as given in PubChem BioAssay AID1851 (National Center for Advancing Translational Sciences (NCATS), 2009).
# In all, about 16,000 compounds went through this assay and about 5,700 (36%) were called active. Not shown: some 24% with an inconclusive outcome. The list shows a part of the results. Values without a mark were called inactive. The call rests on the fitted dose curve; in most records, active means well fitted curve in the direction sought with a large enough effect; inconclusive means small, poorly fitted or top-dose-only effect, or effect the other way; inactive means no such curve, though single readings can be large or run the other way. Square brackets hold non-standard residues; d marks the D form. Peptide text beside a SMILES is read from it. * marks the point of attachment. ξ: configuration not given here. Cbz = O=C(OCc1ccccc1)*; OBn = c1ccc(CO*)cc1; ξP = O=C(O)C1CCCN1
# Biological target: Cytochrome P450 1A2 (Homo sapiens) (UniProt P05177)
# Experiment: Cytochrome panel assay with activity outcomes
# Conditions: recombinant CYP, pro-luciferin dealkylation, luminescence, p450-cyp1a2; series mostly up to 57.1 µM; activity, negative = inhibition: at the top concentration
# On the % scale 0 is the no-effect control and ±100 the full control effect.
# Cytochrome P450 1A2 (Homo sapiens), sequence (P05177 whole entry, looked up): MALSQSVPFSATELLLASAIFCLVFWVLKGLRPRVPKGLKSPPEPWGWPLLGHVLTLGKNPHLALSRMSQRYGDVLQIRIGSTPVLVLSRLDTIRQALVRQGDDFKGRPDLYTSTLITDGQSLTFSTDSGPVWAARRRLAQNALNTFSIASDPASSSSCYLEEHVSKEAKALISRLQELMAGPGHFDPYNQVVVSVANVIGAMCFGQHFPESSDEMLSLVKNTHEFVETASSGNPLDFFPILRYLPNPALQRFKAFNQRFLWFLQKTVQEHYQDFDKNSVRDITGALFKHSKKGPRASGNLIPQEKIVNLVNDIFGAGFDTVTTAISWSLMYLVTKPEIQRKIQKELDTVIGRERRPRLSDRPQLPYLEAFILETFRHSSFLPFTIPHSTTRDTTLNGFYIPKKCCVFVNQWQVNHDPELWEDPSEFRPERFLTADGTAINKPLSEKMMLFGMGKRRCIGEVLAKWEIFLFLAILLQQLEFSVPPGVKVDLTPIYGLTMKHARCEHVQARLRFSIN
SMILES,"activity, negative = inhibition",AC50
CCn1cc(C(=O)O)c(=O)c2cc(F)c(N3CCNCC3)nc21,-10.1% [at 25.6 µM],–
COC(=O)c1ccc(NC(=O)C2CCCCC2C(=O)O)cc1 (configuration not stated),–,inactive
Cc1c2c(nc3c(C(=O)NC4CCCC4)cnn13)CCCC2,–,2.82 µM (active)
Cc1ccc(/C=N/n2c(-c3cccs3)n[nH]c2=S)cc1,–,0.282 µM (active)
O=P(O)(CCc1ccccc1)C(O)c1ccccc1 (configuration not stated),7.23%,–
CC(O)CN(CCC(N)=O)CCC(N)=O (configuration not stated),6.43%,–
Cc1ccc(NC(=O)C2CCN(S(C)(=O)=O)CC2)cc1,14.6%,–
COC(=O)[C@@H]1CC[C@H](C)[C@@H](c2ccc(C)cc2)N1C(=O)c1ccc(/C=N\OC[C@@H](O)[C@H]2O[C@H]3OC(C)(C)O[C@H]3[C@@H]2O)cc1,-5.97% [at 11.4 µM],–
COc1ccccc1-c1nc(NC2CC2)c2ccccc2n1,–,0.316 µM (active)
CN(Cc1cccc2ccccc12)Cc1cccc2ccccc12,–,3.16 µM (active)
Cc1ccccc1-c1ccc2ncnc(N3CCN(C)CC3)c2c1,–,3.16 µM (active)
CSc1nsc(SC)c1NC(=O)Nc1ccccn1,–,2.51 µM (active)
CC1CCC(C(=O)O)([C@H](Br)C(=O)O)CC1 (some centres not stated),-8.77% [at 11.4 µM],–
Oc1c(Br)cc(Br)cc1CN(Cc1cc(Br)cc(Br)c1O)C1CCCCC1,–,3.16 µM (active)
Cc1c(NC(=O)Cn2ccc([N+](=O)[O-])n2)c(=O)n(-c2ccccc2)n1C,–,inactive
CO[C@@H]1COC(=O)[C@@H](C)NC(=O)C/C=C\[C@@H](C)[C@H](NS(=O)(=O)c2ccc(C)cc2)COC(=O)[C@H](C)NC(=O)C/C=C\[C@H]1C,1.37% [at 11.4 µM],–
CC(NC(=O)OCc1ccccc1)C(=O)NCC1CCCO1 (configuration not stated),–,12.6 µM (active)
COC(=O)c1ccc(C(NC(=O)c2ccccc2)[C@]2(C)C[C@H]2C2CCCCC2)cc1 (some centres not stated),-1.81%,–
Cc1ccc(/C=C/C2=Cc3c(sc(NC(=O)CSc4n[nH]c(N)n4)c3C#N)C(C)(C)C2)o1,-29.2%,–
O=C(CNC(=O)OCc1ccccc1)NCC(=O)N1CCCC1C(=O)OCc1ccccc1 (stereo not drawn) (Cbz-Gly-Gly-[ξP]-OBn),4.12%,–
O=C(COc1cccc2ccccc12)N1c2ccccc2CCc2ccccc21,–,6.31 µM (active)
CCOC(=O)N1CCN(S(=O)(=O)c2ccc3[nH]cc(C(=O)O)c(=O)c3c2)CC1,-32.5%,–
Cn1c(=N)c(S(=O)(=O)c2ccc(F)cc2)cc2c(=O)n3ccccc3nc21,–,12.6 µM (active)

SMILES,"activity, negative = inhibition",AC50
Cc1oc(-c2ccccc2Cl)nc1CSCC(=O)NC1CC1,–,15.8 µM (active)
Cc1noc(C)c1-c1nccc(NCc2ccccc2)n1,–,0.794 µM (active)
CC(C)(C)c1[nH]nc2c1C(c1ccc(OC(=O)c3ccco3)cc1)C(C#N)=C(N)O2 (configuration not stated),–,31.6 µM (active)
CN1CCc2c(cc(O)c(O)c2Cl)[C@H](c2cccc(Cl)c2)C1,-4.23%,–
CCOC(=O)c1c(NC(=O)CCCN2CCOCC2)sc2c1CC(C)(C)OC2,–,14.1 µM (active)
Cc1nn2c(NCC(C)C)c3c(nc2c1-c1ccccc1)CCC3,–,2.82 µM (active)
C/C(=N/Nc1nc(C)cc(=O)[nH]1)C(=O)O,-8.18% [at 11.4 µM],–
NC(=O)CSc1nc2sc(-c3ccccc3)cc2c(=O)n1N,–,5.01 µM (active)
CN1CCN(c2ncc3nc(-c4cccc(C#N)c4)c(=O)n(CCC#N)c3n2)CC1,-11.5%,–
O=C(OCC#CCSc1nnc(-c2cccc3ccccc23)o1)c1ccco1,–,0.398 µM (active)
CCOC(=O)C1=C(C)NC(C)=C(C(=O)OCC)C1c1sccc1C,–,5.01 µM (active)
C[n+]1cc2c3c(ccc2c2ccc4cc5c(cc4c21)OCO5)OCO3,–,3.98 µM (active)
CC(C)C(=O)Nc1ccc(C(=O)NNC(=O)CCCOc2ccc(Cl)cc2Cl)cc1,-24%,–
CCOc1ccc(C(=O)O)cc1OC,-16.3%,–
CC1=N[C@@](C)(COC(=O)[C@]2(C)N[C@](C)(CO)CO2)COC1=O,6.88% [at 2.29 µM],–
COc1cccc(C(=O)Nc2nc3c(s2)CN(C)CC3)c1,–,12.6 µM (active)
COc1ccc(-c2cc(C(=O)Nc3nc4c(C)cccc4s3)c3ccccc3n2)cc1OC,-21.2%,–
Cc1noc(C)c1-c1cc(N(C)C)ncn1,–,3.16 µM (active)
COc1ccc2c(Cl)cc(NC(=S)Nc3ccccc3)nc2c1,–,0.398 µM (active)
N#C/C(=C\c1ccc(Oc2ccc(C(F)(F)F)cc2[N+](=O)[O-])cc1)c1nc2ccccc2[nH]1,-26.8%,–
CCC/C=C(\CCC)C(NS(=O)(=O)c1ccc(C(F)(F)F)cc1)c1ccc(-c2ccccc2)cc1 (configuration not stated),-18%,–
C#CCn1c(S(=O)(=O)Cc2ccc(OC)cc2)nc(-c2ccccc2)c1-c1ccccc1,-22.5%,–
CCCNC(=O)OC[C@@H]1O[C@H](CCO/N=C\c2ccc(C(=O)N3[C@H](c4ccc(C)cc4)[C@@H](C)CC[C@H]3C(=O)OC)cc2)C=C[C@@H]1Oc1ccc(OC)cc1,-5.52% [at 11.4 µM],–

SMILES,"activity, negative = inhibition",AC50
c1ccc([C@H](c2cccc3c2ccc2ccccc23)[C@H](c2ccccc2)c2cccc3c2ccc2ccccc23)cc1,-9.37% [at 11.4 µM],–
COc1ncc2nc(-c3ccc(Cl)cc3)c(=O)n(C[C@H]3CCCO3)c2n1,–,0.501 µM (active)
COc1ccc(NC(=O)OC(C)C)cc1,–,11.2 µM (active)
Oc1c(Cl)cc(C(c2cc(Cl)c(O)c(Cl)c2)C(c2cc(Cl)c(O)c(Cl)c2)c2cc(Cl)c(O)c(Cl)c2)cc1Cl,–,0.794 µM (active)
CC(C)(C)NC[C@@H](O)c1ccc(O)c(CO)n1,10.1% [at 2.29 µM],–
O=C(Nc1ccc2nc(SCc3ccc(Cl)cc3)sc2c1)c1ccccc1C(=O)N1CCOCC1,-12.7%,–
O=C(O)CS(=O)c1ccc2c3c(cccc13)C(=O)c1ccccc1-2 (configuration not stated),–,0.0631 µM (active)
CCCCN1C2=NCCCN2c2ccccc21,–,25.1 µM (active)
CCOC(=O)c1ccc(NC(=O)C(=O)NCC2CCCO2)cc1 (configuration not stated),-12.1%,–
O=C(c1cnccn1)N1CCC[C@@]2(CCN(c3ccncc3)C2)C1,-10.2%,–
Cn1cc(-c2nc3cncnc3n(C3CC3)c2=O)c2ccccc21,–,0.2 µM (active)
COc1cc(-c2[o+]c3cc(O)cc(O)c3cc2O)cc(O)c1O,-19.9% [at 2.29 µM],–
CCCC(CCC)C(=O)NNc1cc(=O)c2c(=O)n(C)c(=O)n(C)c2[nH]1,-22.7%,–
CCc1ccc2c(c1)c(N=NC1=NC(=O)CS1)c(O)n2CC,–,1.41 µM (active)
OC[C@@H]1NC[C@@H](O)[C@H]1O,-7.03%,–
CCCCCn1c(CN2CCN(c3cc(Cl)ccc3C)CC2)nc2c1c(=O)[nH]c(=O)n2C,-2.23%,–
Cc1cc(NC(=O)CSc2nc3ccccc3c(=O)n2CCCC(=O)NCc2ccco2)n[nH]1,-16%,–
c1ccc(CN(CC2=NCCN2)c2ccccc2)cc1,-9.28% [at 25.6 µM],–
N#CC1(Nc2ccc(-c3ccc(NC4(C#N)CCCC4)cc3)cc2)CCCC1,–,3.16 µM (active)
COc1ccc(CNc2ccnc(-c3cccc(NS(C)(=O)=O)c3)n2)c(OC)c1,–,15.8 µM (active)
COc1ccccc1CCn1c(=O)c(-c2cc(F)cc(F)c2)nc2cncnc21,–,1.58 µM (active)
Cc1cc(N(CN2CCCC2=O)C(=O)c2ccc(F)cc2)no1,-6.57%,–
CCN1C(=O)[C@H]2[C@H]3[C@H](O)[C@H](O)C/C(=N/O[C@@H]4O[C@@H](COC(C)=O)[C@@H](OC(C)=O)[C@@H](OC(C)=O)[C@H]4OC(C)=O)[C@@H]3CC[C@@H]2C1=O,-12.6% [at 11.4 µM],–

SMILES,"activity, negative = inhibition",AC50
FC(F)(F)c1cc(CN2CCCC3(CCNCC3)C2)cc(C(F)(F)F)c1,-20.7%,–
C#C[C@@]1(O)CC[C@@H]2[C@@H]3CCC4=CC(=O)CC[C@@H]4[C@H]3CC[C@]21C,-14.1% [at 25.6 µM],–
O=C(Nc1nccs1)C1Cc2ccccc2CN1S(=O)(=O)c1ccc(F)cc1 (configuration not stated),–,2.24 µM (active)
COCC(=O)N1CCC2(CC1)CN(C(=O)Nc1cccc(C#N)c1)C2,2.75%,–
O=C(c1cnccn1)N1CCC2(CCCN(c3cccc(-c4ccccc4)c3)C2)CC1,–,20 µM (active)
C[C@H](O)C(=O)Nc1c(I)c(C(=O)NC(CO)CO)c(I)c(C(=O)NC(CO)CO)c1I,0.269% [at 25.6 µM],–
Cc1ccc(C(=O)NCCNC(=O)CN2CCOCC2)cc1,-27.7%,–
O=C1OCCC1Sc1nnnn1-c1ccccc1 (configuration not stated),-19.1%,–
COc1ccc2[nH]cc(CCNc3ncncc3-c3c(C)noc3C)c2c1,–,12.6 µM (active)
CCCCN(C(=S)Nc1ccccc1)C1CCS(=O)(=O)C1 (configuration not stated),-16.7%,–
CC1CCC(O)([C@](C)(C(=O)O)c2ccccc2)CC1 (some centres not stated),-4.6% [at 11.4 µM],–
Cc1ccc(SCc2ccc(C(=O)Nc3cc([N+](=O)[O-])ccc3C)cc2)cc1,-14.8%,–
CO/N=C(\C)CCN1CCc2nc(-c3ccccc3)c(-c3ccccc3)cc2C1,7.31% [at 11.4 µM],–
CN1CCN(c2ncnc3ccc(-c4ccc(C(=O)N(C)C)cc4)cc23)CC1,-11.4%,–
Cc1ccccc1-c1cc(N(C)C)ncn1,–,2 µM (active)
CC(=O)Nc1ccc(N2CCCCC2)cc1,–,14.1 µM (active)
CSc1ncnc2c1ncn2[C@@H]1O[C@@H](CO)[C@H](O)O[C@@H]1O,-5.22% [at 2.29 µM],–
Cc1ccc(C(=O)COC(=O)c2ccc3c(c2)C(=O)N(c2cccc4ncccc24)C3=O)cc1C,-1.92%,–
CCn1cc(C(=O)N/N=C(/C)c2ccc(F)cc2)c(=O)c2cc(F)c(N3CCCC3)cc21,-9.37%,–
Cn1c(=O)c2[nH]c(C3CCCC3)nc2n(C)c1=O,–,12.6 µM (active)
CN(C)c1ccc(N=Nc2cccc3ccoc23)cc1,–,0.251 µM (active)
Cc1nc2c(O)cccc2c(=O)[nH]1,–,15.8 µM (active)
COc1ccc(N2CCN(C(CNC(=O)C3CCCCC3)c3cccnc3)CC2)cc1 (configuration not stated),-27.8%,–
